Data from PubChem BioAssay.

assay: inhibitors of poly I:C-induced TLR3 signaling, primary screen, cell-based, poly I:C stimulus, luciferase, 10K MLSCN set (AID 602277); conditions: HEK293-TLR3 RL24 IRF3 luciferase reporter, at 10 µM, hits give high values;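 active means inhibition of the reporter signal at or above 50%; inactive means inhibition below 50%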

inhibition, inactive:
COc1ccc(C)cc1NS(=O)(=O)c1ccc(NS(=O)(=O)c2ccc(NC(C)=O)cc2)cc1 24.8%
O=C(c1ccc(Cl)s1)N1CCN(c2nc3ccccc3s2)CC1 6.32%
CCCC(=O)Nc1cc(C)c(NC(=O)c2ccccn2)cn1 11.8%
c1ccc2c(c1)CC(N1CCCCC1)c1ccccc1N2 (centres undefined) 24.1%
C=CCN(CC=C)C(=O)c1ccncc1 5.55%
Fc1cccc(NCc2cn3ccccc3n2)c1 -62.5%
COc1ccc(S(=O)(=O)NCCC(=O)NC2CCCCCCC2)cc1 26%
O=C(C1CCCN(S(=O)(=O)c2cccs2)C1)N1CCc2ccccc2C1 (centres undefined) 14.2%
CCCCc1noc2c1/C(=N\O)CC(c1ccccc1)C2 (centres undefined) -152%
CCOC(=O)C1CN(S(=O)(=O)c2ccc(C)cc2)CCN1S(=O)(=O)c1ccc(C)cc1 (centres undefined) 11%
CCS(=O)(=O)NCCc1cc2c(OC)ccc(OC)c2[nH]c1=O 26.4%
COC(=O)C1=C(C)NC(C)=C(C(=O)OC)C1C1CC=CCC1 (centres undefined) 22.8%
CCOCC(=O)Nc1c(C(=O)Nc2ccc(OC)cc2OC)oc2ccccc12 -15.2%
Cc1nn(Cc2ccc(C(=O)NC3CCCCC3)o2)c(C)c1Br 11.6%
O=C(C1CCN(S(=O)(=O)c2cccc3cccnc23)CC1)N1CCN(C2CCCCC2)CC1 35.6%
COc1cccc(C2CC(c3ccc(F)cc3)Nc3nc(N)nn32)c1 (centres undefined) 16.2%
CCSc1nnc(NC(=O)c2csc(C)c2)s1 -89.7%
Cc1ccc2cc(CCNC(=O)C(C)C)c(=O)[nH]c2c1C -5.17%
COc1cccc(-c2nc(CS(=O)(=O)CC(=O)N3CCN(c4ccccn4)CC3)c(C)o2)c1 -1.07%
COC(=O)CSc1ncccc1-c1nc2ccccc2[nH]1 -32.8%
Cc1ccc2[nH]c(=O)c(-c3noc(-c4ccncc4)n3)cc2c1 12.4%
C/C(=N\O)C(=O)NCc1ccccn1 -25.9%
CCCC(=O)Nc1ccccc1-c1nnn(CC(=O)Nc2ccc(OCC)cc2)n1 9.95%
CSc1nnc(-c2ccc(NC(=O)CCc3ccccc3)cc2)n1C 15.4%
Cn1c(=O)c2c(nc(-n3ccnc3)n2C)n(C)c1=O 17.1%
COC(=O)c1ccccc1NC(=O)CSc1nc2c(c(=O)n(C)c(=O)n2C)n1C -34.2%
CN(C(=O)Cn1c(=O)n(CCCCC(=O)NC2CCCC2)c(=O)c2ccccc21)C1CCCCC1 25.2%
CCOC(=O)c1ccc(NC(=O)Cn2cc3c(n2)CCC(C)C3)cc1 (centres undefined) 23.6%
O=C(Nc1cnn(C23CC4CC(CC(C4)C2)C3)c1)c1cnn2c(C(F)(F)F)cc(-c3ccco3)nc12 -44.9%
N#C/C(=C(/O)COC(=O)CCC1CCCCC1)c1nc2ccccc2[nH]1 24.8%
O=C(c1ccccc1-c1nc(-c2ccccc2)no1)N1CCCC1 -38.1%
CC(=O)SCCC(=O)Nc1ccccc1 28.9%
c1ccc(Cn2ncc3c2ncn2c(-c4ccncc4)nnc32)cc1 -7.97%
CCOC(=O)c1sc2nc(SCC(=O)NCc3ccco3)n(Cc3ccccc3)c(=O)c2c1C 21.4%
N#Cc1nc(-c2ccco2)oc1N1CCN(c2cccc(Cl)c2)CC1 -3.74%
COc1ccc(C2(C(=O)N3CCCC3)CCOCC2)cc1OC 15.1%
O=C(O)CN1C(=O)CNC1=O 24%
Cc1c(Cl)cnc(NC(=O)COC(=O)C(NC(=O)c2ccco2)C(C)C)c1Cl (centres undefined) 5.64%
CCOc1ccc(N(CC(=O)NCc2ccco2)S(=O)(=O)c2ccc(OC)c(OC)c2)cc1 30.5%
